aSyn UTR act: Activators via SNCA 5'UTR binding, MLPCN; activity score, % (tested at 7.5 µM), hits read low; alpha-synuclein 5'UTR reporter, activators screen; 7.1% of 300,000 active; AID 1814; in the data active = activity score below about -60%
A number is an active result; – = inactive. Only a sample is shown.

SMILES	aSyn UTR act
Cc1cc(NC(=O)c2ccccc2[N+](=O)[O-])ccc1Br	-130
Cc1ccc(C(=O)Cn2c(-c3ccccc3)noc2=O)cc1	-100
CCOC(=O)c1sc(NC(=O)c2ccc(Br)o2)cc1C	-236
COc1cc(NC(=O)c2cccc(Br)c2)nc(OC)n1	-105
OCCN1CCN(CC(O)COc2ccc(-c3ccccc3)cc2)CC1 (stereo not drawn)	-126
COc1cc(/C=C/c2noc(-c3ccccc3O)n2)ccc1OC(C)=O	-130.5
COc1ccc2nc(SCC(=O)Nc3cc(C)on3)c(C#N)cc2c1	-102.8
Cc1ccc(-c2nnn(CCC(=O)NC(C)(C)C)n2)cc1	-80
CCc1ccc(NC(=O)Nc2ccsc2C(=O)OC)cc1	-65
CC(C)c1ccc2c(c1)CCC1C(C)(CN)CCCC21C (stereo not drawn)	–
O=C(O)c1ccc(N/N=C/c2cn(Cc3ccccc3F)c3ccccc23)cc1	-65
COc1ccc(C2C=C(C)Nc3ncnn32)cc1 (stereo not drawn)	-154
O=C(Nc1nc2ccccc2s1)c1cccc(N2C(=O)CCC2=O)c1	-82
O=C(OC1CCCCC1)c1cc2ccccc2oc1=O	-109.2
Oc1ccc(/C=C/c2cnccn2)cc1	-171
COc1cc2c(c(OC)c1OC)-c1ccc(OC)c(=O)cc1[C@@H](N(C)CC#CCO)CC2	–
O=C(Nc1ccc2c(c1)OCO2)N1CCN(c2ccc(F)cc2)CC1	-122
COc1cc(/C=N/O)ccc1OCc1ccc(C(=O)O)cc1	–
O=C(COC(=O)c1ccccc1Cl)Nc1nccs1	-91.5
C/C(=C\C(=O)Nc1nccs1)c1ccccc1	-197.1
Cc1ccc(C(=O)O/N=C(\N)c2ccccn2)cc1	–
Cc1ccc(C=Nc2ccccc2C(N)=O)cc1	-109.2
Fc1cccc2sc(Nc3nc4cc5c(cc4s3)OCCO5)nc12	-78
COc1ccc(OC)c(-c2cc(C(=O)Nc3cccc(Cl)c3)no2)c1	-68
CCOc1c(Cl)cc(C(=O)Nc2cccc(C(=O)O)c2)cc1Cl	-80
SMILES	aSyn UTR act
Cc1ccc(OC(=O)COc2ccccc2)c(-n2nc3ccccc3n2)c1	-178
Cc1ccc(C(=O)Sc2cccccc2=O)cc1	-109
CCc1nc2c(c(=O)c3ccccc3n2C)c(=O)n1CCc1ccc(OC)cc1	–
Oc1ccc(Cl)cc1-c1cc(-c2ccccc2Cl)[nH]n1	-158.3
COc1cc(/C=C2\CC(C(C)(C)C)C/C(=C\c3cc(OC)c(OC)c(OC)c3)C2=O)cc(OC)c1OC (stereo not drawn)	–
CC1=NN(C(N)=S)C(=O)C1N=Nc1ccc(Br)cc1 (stereo not drawn)	-115
CCOc1ccc(C(=O)COC(=O)Cc2n[nH]c(=O)c3ccccc23)cc1	-87
CC1CCCCN1C(=S)NCCc1ccccc1 (stereo not drawn)	-93.0
Cn1nccc1C(=O)Nc1ccc(Cl)cc1	-63
O=C(Nc1ccc2c(c1)OCO2)c1n[nH]c(=O)c2ccccc12	-140
CCCCCCc1ccc(N2C[C@H](C)[C@@H](CC(=O)NCc3ccccc3)C2=O)cc1	-82.2
CCOc1ccccc1N1CCN(C(=O)c2cn(CC3CCCCC3)nn2)CC1	-84
COc1ccc(Nc2nc(N)nc(CSC(=S)N3CCCCC3)n2)cc1	-62
O=C(c1cc2c(=O)n3ccccc3nc2s1)N1CCOCC1	-98
O=C(c1cc2ccccc2o1)c1cccs1	-134
Oc1[nH]c2ccccc2c1N=Nc1ccccc1	-123.0
Cc1cc(C(=O)NCCC2=CCCCC2)ccc1[N+](=O)[O-]	-121
COc1ccc(N2Nc3n[nH]c(N)c3N2)cc1	-73
COc1ccc(Nc2oc(COc3ccc(C)cc3)nc2C#N)cc1	–
CCOC(=O)c1[nH]c(C)c(C(=O)N2CCc3ccccc32)c1C	–
Clc1ccc(SCc2cn3ccccc3n2)cc1	-148.1
NC(=O)N/N=C/c1ccc2cccc(OCc3ccccc3)c2n1	–
CCOC(=O)C(C)Oc1cccc2c(=O)n(CC(=O)NCc3ccccc3)ccc12 (stereo not drawn)	–
CCN(CC)c1ccc(NC(=O)c2cncc(Br)c2)cc1	-279
Cc1ccc(SCc2cn3cc(Cl)ccc3n2)cc1	-135.9
SMILES	aSyn UTR act
Cc1ccccc1-c1nnc(-c2ccc(Cl)cc2)o1	-234
CCC(=O)Nc1cccc(-c2csc(-c3ccccc3)n2)c1	-121
CCNC(=S)Nc1ccc2c(c1)oc1ccccc12	-165
C=CCn1c2ccccc2c(=O)c2cc(C#CC3(O)CCCCC3)ccc21	-170
Cc1cccc(Cc2nnc(CCC(=O)N(C)CCc3ccccc3)o2)c1	-137
Cc1cc(C(=O)COC(=O)c2ccc(N)c([N+](=O)[O-])c2)c(C)n1Cc1ccc2c(c1)OCO2	-164
Cn1c(SCC(=O)c2ccccc2)nnc1-c1ccccn1	-128
COc1cc(/C=C/c2noc(-c3ccccc3O)n2)cc(OC)c1OC	-145.6
CNC[C@H](CC1CCCCC1)NC[C@H](Cc1ccccc1)NCCC12CC3CC(CC(C3)C1)C2	–
O=c1[nH]c(N/N=C/c2ccccc2)nc2ccccc12	-212
Cc1cc(NC(=O)/C=C/c2ccccc2)no1	-156
Fc1ccc(Nc2ccc(-c3ccc(F)cc3)nn2)cc1	-161
CCCC(=O)c1ccc(N2CCCCCC2)c(F)c1	-137.5
CC(=O)Nc1cccc(NC(=S)Nc2cccc3ccccc23)c1	-116
O=C1NC(c2cccs2)Nc2sc3c(c21)CCCC3 (stereo not drawn)	-131
Cn1c(C(=O)Nc2ccccc2)cc2sccc21	-172
COc1ccc(OC)c(NC(=O)c2cc(-c3c(C)cc(C)cc3O)n[nH]2)c1	-112
O=C(Nc1nc2ccc(Cl)cc2s1)C1CCCO1 (stereo not drawn)	-127
Cc1ccc(NC(=O)N2CCCC2)cc1Cl	-73
CC1c2cc3c(cc2CCN1C(=O)c1cccc(F)c1)OCCCO3 (stereo not drawn)	-69.4
O=C(Nc1ccc(Cl)c(Cl)c1)OCc1cccnc1	-73
Nc1cc(N)nc(SCc2ccccc2)n1	-110.3
CC(=O)Nc1ccc(-c2nc3ccc(NC(C)=O)cc3o2)cc1	-104
C1=Nc2ccccc2CN1c1ccccc1	-120
CC(=O)Nc1cccc(C(=O)OCC(=O)c2ccccc2Cl)c1	-99
SMILES	aSyn UTR act
COc1ccc(/C=N/Nc2cc(C)nc3ccc(OC)cc23)c(OC)c1	–
CCc1ccc(/C=N/NC(=O)c2c[nH]c3ccccc23)s1	-131.5
Cc1ccc(NC(=O)c2ccc(NCCCN3CCC(C)CC3)c([N+](=O)[O-])c2)c(C)c1	-63
Cc1cc(/C=C2\SC(=S)N(C)C2=O)c(C)n1-c1cccc(O)c1	-71
Cc1ccc(C=Nc2ccccc2C(N)=O)o1	-154
Cc1ccc(OCc2ccc(C(=O)Nc3nccs3)o2)cc1	-88
c1ccc(-c2cc3nccc(-c4ccccn4)n3n2)cc1	-196
C/C(=N\Nc1ccc2nncn2n1)c1ccccn1	–
CCOC(=O)c1c(C)[nH]c(C(=O)OCCOc2ccccc2C)c1C	-132
Nc1[nH]ncc1N=Nc1ccc(Cl)cc1	-88.8
CCc1ccc2[nH]c(C(=O)Nc3ccc(C)c(F)c3)cc2c1	-109.1
COc1cc(-c2noc(C)c2/C=C/c2ccc(OC(C)=O)cc2)cc(OC)c1OC	–
COC(=O)c1ccc(/C(O)=C(\C#N)c2nc3ccccc3s2)cc1	-149.9
Cc1ccc(OCc2ccc(Br)cc2)c([N+](=O)[O-])n1	-141.1
O=C(Nc1nc2ccc(F)cc2s1)c1ccccn1	–
FC(F)(F)c1cnc(-c2cnc(-c3cccnc3)nc2)c(Cl)c1	-124.3

Bioassay records: PubChem, Broad Institute
